Data on 25 molecules can be found in PubChem BioAssay AID588692 (Broad Institute, 2011).

The campaign covered roughly 360,000 compounds. About 830 (0.23%) were called active. Many of the other results were omitted from the sample, so actives are more common in it than they were. Values without a mark were called inactive.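 Rule for the calls: active = mean luciferase reporter signal, scaled so untreated is 0 and the glycosylation-blocking control 100, at or above a set limit in every replicate; inconclusive = mean reaches the limit but not every replicate does; inactive = mean below the limit.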

This experiment in a line: increase of ERlucT glycosylation luciferase signal, primary screen, N-linked glycosylation inhibitor project, D54 ERlucT cells, luminescence, set 2 (AID 588692).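 Note: luciferase carries N-glycosylation sites so blocking glycosylation raises the light; 0% = median of neutral control wells and 100% = median of 100 nM tunicamycin wells.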 To be noted: 24 h, at 12.5 µM, stronger effect = higher value, percent of 100 nM tunicamycin response.
With `CCCC(=O)Nc1nc2ccc(NC(=O)c3c(F)c(F)c(OC)c(F)c3F)cc2s1`, the reporter increase is 45.8% (active). On to `CCN(CC)CCOc1ccc2c(c1)C(=NNC(=O)c1ccccn1)c1cc(OCCN(CC)CC)ccc1-2`, for which the reporter increase is 68.7% (active). Then `COc1ccccc1CNC(=O)CNC(=O)c1cn(-c2ccccc2OC)c(=O)c2ccccc12`, with 1.89%; and `C[C@H](CO)N1C[C@H](C)[C@H](CN(C)CC2CC2)Oc2ccc(NC(=O)CCN3CCOCC3)cc2C1=O`, with 1.29%; and `CC1CCCCN1CCCNc1ccc(C(CC(N)=O)NC(=O)c2ccccc2)cc1[N+](=O)[O-]` (stereo not given), with 2.79%.

For `O=C(CCN1C(=O)C2CCCCC2C1=O)Nc1ccc(OC(F)F)cc1` (stereo not given), the reporter increase is 0.177%. Then `CN(C)S(=O)(=O)c1ccc(N2CCCC2)c(C(=O)NCc2ccccc2)c1`, with -1.02%; and `COc1ccccc1CNC(=O)c1cc(-c2cc(F)ccc2OC)n[nH]1`, with 0.448%; and `COCCCn1c(SCC(=O)Nc2oc(C)c3c(C)n[nH]c(=O)c23)nc2sc3c(c2c1=O)CCC3`, with 4.94%. Next, `Cc1ccc(C(=O)Nc2ccc3c(c2)OCCO3)cc1S(=O)(=O)N1CCOCC1`: -2.07%. Then `O=C1CN(C(=O)COC(=O)C2CC(=O)N(Cc3ccco3)C2)c2ccccc2N1` (stereo not given), with 1.95%; and `O=C(COC(=O)Cn1cnc2ccccc2c1=O)NCc1ccccc1Cl`, with 0.775%.

Take `CNC(=O)C(NC(=O)c1ccccc1)=C(C)C`: the reporter increase was -0.912%. As to `COc1ccc(N2CCN(S(=O)(=O)c3cc4c5c(c3)C(C)C(=O)N5CCC4)CC2)cc1` (stereo not given), the reporter increase was -1.71%. Then `CN(CCO)C(=O)c1nc[nH]c1C(=O)N(C)Cc1ccccc1`, with 1.82%; and `Cc1[nH]n(C(N)=S)c(=O)c1N=Nc1ccc(Cl)cc1Cl`, with -0.0505%. Then `Cc1ccc(NNC(=O)c2cccs2)cc1Cl`, with 1.56%; and `CN(C)c1ccc(S(=O)(=O)NCC(=O)NCC2CCCCC2)cc1[N+](=O)[O-]`, with -0.935%.

In the case of `O=C(Cn1cnc2ccccc21)Nc1ccccc1-c1ccccc1`, the reporter increase is 0.271%.

Take `C=CCn1c(SCc2c(C)noc2C)nc2sc3c(c2c1=O)CCC(C)C3` (stereo not given): the reporter increase was 27.8% (active). For `C/C(=N\OCC(=O)Nc1ccc(Br)cc1)c1cccs1`, the reporter increase was 2.32%. Then `COc1ccc(CNC(=O)C[C@H]2C[C@H](C(=O)N3CCOCC3)[C@@]3(C)c4[nH]c5cc(CCC(=O)N(C)C)ccc5c4CCN3C2=O)cc1OC`, with 1.84%; and `O=C(CCNS(=O)(=O)c1ccccc1)NCCSc1ccc(Br)cc1`, with 2.32%. Take `CCCNC(=O)C1(C)CCCN(C(=O)c2cccc(OC(C)=O)c2C)C1` (stereo not given): the reporter increase is -0.136%. Then `c1ccc2cc3c(NCCN4CCOCC4)ccnc3cc2c1`, with 102% (active).
